These results are taken from PubChem BioAssay.

Activity calls are given as the source filed them.

A short description of this assay: resazurin metabolic signal in A549 cells – cell-based, resazurin fluorescence, 24 h, PK04 Diversity Set, profiling panel (AID 1171). Note: test concentration not given here. The settings on record: A549 viability, higher = more signal, called active from +8 up or from −8 down. (Resazurin is reduced to fluorescent resorufin, in cell work by metabolically active cells.)
Turning to `COc1ccc(CCNC(=O)[C@@]2(Sc3ccc(C)cc3)CC(=O)N(Cc3cc(C(F)(F)F)cc(C(F)(F)F)c3)[C@@H]2c2ccc(CO)cc2I)cc1`, the z-score is 0.469 (inactive).

In the case of `CN(C)CCCNC(=O)[C@@H]1c2ccccc2C(=O)N(Cc2ccc(OC(F)(F)F)cc2)[C@H]1c1ccc(CO)cc1`, the z-score was 0.989 (inactive).

As for `COCCCNC(=O)[C@@]1(Sc2ccc(C)cc2)CC(=O)N(C2Cc3ccccc3C2)[C@@H]1c1ccc(CO)cc1I`, the z-score is -0.3 (inactive).

`CCCCC(CC)C(O)C1C=CC2C(=O)N(c3ccccc3)C(=O)C2N1Nc1ccc([N+](=O)[O-])cc1` (stereo unspecified): the z-score was -0.451 (inactive).

On to `CC(C)C(=C=CC[C@@H](O)c1ccccc1OCCO)C[C@@H](O)COCc1ccccc1`, for which the z-score is 0.15 (inactive).

As to `C[C@H]1C2=C3C(CC[C@H]4C(OCc5ccc(F)cc5C(F)(F)F)OC[C@](C)([C@@H]34)N(C(=O)OC(C)(C)C)C2)C2COC(=O)OCC21` (stereo partly specified), the z-score was 0.117 (inactive).

Turning to `CCOC(=CC(=O)OC)CC(O)c1cccc(Cl)c1` (stereo unspecified), the z-score was 0.0735 (inactive).

As to `COc1cc(OC)c(C(O)C2C=CC3C(=O)N(c4ccccc4)C(=O)C3N2Nc2ccc(C#N)cc2)cc1Br` (stereo unspecified), the z-score is -0.578 (inactive).

Regarding `CN(C)CCCNC(=O)[C@@H]1c2ccccc2C(=O)N(CC23CC4CC(CC(C4)C2)C3)[C@H]1c1ccc(CO)cc1`, the z-score is 1.21 (inactive).

For the compound `COc1cc2c(cc1OC)CN(C(=O)[C@H]1[C@@H]3C(=O)O[C@@H](c4ccccc4)[C@@H](c4ccccc4)N3[C@@H](c3ccc(OCCO)cc3)[C@]13C(=O)Nc1ccc(C#CCCO)cc13)CC2`, the z-score is 0.604 (inactive).

Consider `COCCOC(=O)N1C(=O)[C@@]2(c3cc(C#CC4=CCCCC4)ccc31)[C@H](c1ccccc1OCCO)N1[C@H](c3ccccc3)[C@H](c3ccccc3)OC(=O)[C@H]1[C@@H]2C(=O)N1CCc2cc(OC)c(OC)cc2C1`, for which the z-score is -0.926 (inactive).
